Assay outcomes deposited in PubChem by Sanford-Burnham Center for Chemical Genomics.
SENP6 inh: blocks the human protease SENP6 | Q9GZR1 | Recombinant SENP6 catalytic domain, aminoluciferin luminescence | inhibition, % at 10 µM | 330,000 compounds, 1.8% hits | AID 2599;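 active means inhibition above about 50% at the single tested dose, limit read from the data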;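 further: plate controls were DMSO wells with enzyme for no effect and DMSO wells lacking enzyme for full effect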
SENP8 block-1: SENP8 (human) protease inhibition; Q96LD8; recombinant SENP8, Nedd8 substrate fluorescence; inhibition, % at 20 µM; 360,000 compounds, 0.64% hits; AID 602440; in the data active means inhibition mostly above about 40%, no sharp cut-off; inactive means mostly below about 27%
Target sequence (Q96LD8 whole entry, looked up): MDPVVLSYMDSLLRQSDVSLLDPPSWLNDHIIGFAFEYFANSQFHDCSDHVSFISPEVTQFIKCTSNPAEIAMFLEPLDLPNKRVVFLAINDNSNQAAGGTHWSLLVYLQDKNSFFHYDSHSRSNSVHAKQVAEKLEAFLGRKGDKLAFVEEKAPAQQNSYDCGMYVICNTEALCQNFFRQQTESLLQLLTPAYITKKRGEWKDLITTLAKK
SENP7 block: SENP7 protease inhibition; Q9BQF6; recombinant SENP7, Z-RLRGG-aminoluciferin luminescence, 40 min; inhibition, % at 5 µM; 330,000 compounds, 1.5% hits;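 active means inhibition above about 50% at the single test dose, limit read from the data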;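 further: plate controls were DMSO with enzyme for no effect and no enzyme buffer wells for full effect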
Target sequence (Q9BQF6 706-1050 limits assumed): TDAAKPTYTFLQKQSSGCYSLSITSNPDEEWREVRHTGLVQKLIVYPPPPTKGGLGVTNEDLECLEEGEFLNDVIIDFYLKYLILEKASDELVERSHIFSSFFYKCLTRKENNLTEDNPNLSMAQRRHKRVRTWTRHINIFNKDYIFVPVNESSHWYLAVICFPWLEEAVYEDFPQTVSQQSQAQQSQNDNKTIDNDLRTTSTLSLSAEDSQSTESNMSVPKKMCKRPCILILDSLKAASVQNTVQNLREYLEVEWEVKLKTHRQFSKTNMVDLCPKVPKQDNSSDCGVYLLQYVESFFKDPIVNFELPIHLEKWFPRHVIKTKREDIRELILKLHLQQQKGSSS
SENP8 block-2: blocks the human protease SENP8; AID 2540; inhibition, % at 10 µM; 330,000 compounds, 1.2% hits; purified SENP8, Z-RLRGG-aminoluciferin cleavage, luminescence; Q96LD8; in the data active means inhibition above about 50%
PPC-1+TRAIL kill: PPC-1 cancer cell killing with TRAIL present; PPC-1 cells + TRAIL, ATPLite viability luminescence; cell killing (% activity), % at 4 µM or 5 µM; 220,000 compounds, 0.41% hits;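 active means cell killing above 50% in the first pass at 4 µM, then a duplicate retest at 5 µM averaging 50% or more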;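 further: plate controls were cells with TRAIL plus DMSO for no effect and medium-only wells lacking cells for full effect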
C8 TRAIL sens: caspase-8 TRAIL sensitization; AID 624354; NB7+C8 cells + TRAIL, ATPlite viability luminescence; inhibition (viability loss, TRAIL sensitization), % at 10 µM; 360,000 compounds, 1% hits;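 active means compounds causing at least 50% loss of cell viability in the single-dose screen, relative to plate controls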
SENP8 confirm: human SENP8 inhibition, confirmed | shares compounds with SENP7 block | Recombinant SENP8, Z-RLRGG-aminoluciferin luminescence, 60 min | inhibition, % at 12.5 µM | 6,200 compounds, 40% hits;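 active means mean inhibition across replicates above about 50%, limit read from the data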
SENP6 confirm: human SENP6 inhibition, confirmed. recombinant SENP6, Z-RLRGG-aminoluciferin luminescence. shares compounds with SENP7 block. 6,200 compounds, 58% hits. AID 488915. inhibition, % at 12.5 µM
SENP7 confirm: confirmation of human SENP7 protease inhibitors. recombinant SENP7, Z-RLRGG-aminoluciferin luminescence, 40 min. shares compounds with SENP7 block. 6,200 compounds, 69% hits. inhibition, % at 12.5 µM
Casp3 SENP sel: inhibits human caspase-3 in SENP selectivity test; purified caspase-3, Z-DEVD-aminoluciferin luminescence, 60 min; inhibition, % at 12.5 µM; 6,200 compounds, 60% hits; shares compounds with SENP7 block;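 active means mean inhibition above about 50%, limit read from the data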;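 further: plate controls were enzyme with DMSO for no effect and wells without caspase-3 for full effect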
Luc interf: counter-screen for SENP inhibitors: luminescence interference; AID 488919; Pre-incubated SENP8/Z-RLRGG-aminoluciferin, luciferase luminescence interference; shares compounds with SENP7 block; 6,200 compounds, 39% hits; inhibition, % at 12.5 µM;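 active means mean inhibition above about 50% when retested at one dose, limit read from the data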;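 further: plate controls were DMSO wells with completed reaction for no effect and substrate without enzyme for full effect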
* marks the source's active call; other numbers are inactive results; i = inactive; . = no result shown. An excerpt weighted towards active compounds, which were near 3% of everything screened.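 How the source made its calls, unless noted: active means mean inhibition above about 50% in the one-dose retest (limit read from the data); inactive means the rest.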

SMILES	SENP6 inh	SENP8 block-1	SENP7 block	SENP8 block-2	PPC-1+TRAIL kill	C8 TRAIL sens	SENP8 confirm	SENP6 confirm	SENP7 confirm	Casp3 SENP sel	Luc interf
COc1ccc(N2CCN(c3n[nH]c(N)n3)CC2)cc1	15	13	-4	3	0	-10	.	.	.	.	.
CC(=O)c1ccc(OCC(=O)OCC(=O)N(CC(C)C)c2c(N)n(Cc3ccccc3)c(=O)[nH]c2=O)cc1	-11	8	13	-9	.	10	.	.	.	.	.
Fc1ccc(OCc2cc(-c3ccccc3)no2)cc1	5	-1	20	1	.	-11	.	.	.	.	.
O=C1c2cccc(O)c2C(=O)c2c(O)cccc21	7	.	12	1	12	.	.	.	.	.	.
CC(C)CN1CCN(CCCOC(=O)Nc2cccc3ccccc23)CC1C (stereo unspecified)	.	-54	.	.	.	16	.	.	.	.	.
Cc1ccc(SCC(=O)OCC(=O)NC(C)c2ccc(Br)cc2)cc1 (stereo unspecified)	-24	5	1	-6	.	-10	.	.	.	.	.
CC1CCc2nc(NC(=O)C3COc4ccccc4O3)sc2C1 (stereo unspecified)	75*	1	43	45	5	18	72*	72*	91*	59*	28
COC(=O)c1ccc(NC(=O)c2ccccc2C(=O)Nc2ccc(C(=O)OC)cc2)cc1	-7	18	2	-3	.	24	.	.	.	.	.
CC(=O)c1cccc(-c2ccnc3c2CC(C(=O)NCc2ccco2)O3)c1 (stereo unspecified)	.	0	.	.	.	18	.	.	.	.	.
Cc1oc2c(c1C(=O)O)C(=O)c1ccccc1C2=O	63*	45*	18	30	20	13	12	52*	30	51*	18
CCOC(=O)c1cc(=O)n2c(nc3ccccc32)[nH]1	84*	-471	79*	76*	.	11	82*	83*	96*	94*	56*
Fc1ccc2c(Cl)c(-c3nnc(-c4cccs4)o3)sc2c1	6	-332	69*	-10	36	34	2	8	25	14	3
O=C(COC(=O)c1cccc([N+](=O)[O-])c1)c1ccc2c(c1)OCO2	12	.	-4	-6	.	.	.	.	.	.	.
COc1cc(C(=O)NCCN2C(=O)S/C(=C\c3cccs3)C2=O)cc(OC)c1OC	12	6	64*	56*	3	-2	2	4	9	6	0
CCCN1CCN(C(=O)c2cc3c(s2)-c2ccccc2OC3)CC1	71*	-424	56*	65*	.	0	80*	80*	92*	84*	79*
COc1cccc(C(=O)Nc2nc(-c3ccncc3)cs2)c1	1	-15	7	-4	18	4	.	.	.	.	.
O=C(c1cc(-c2ccc(Br)cc2)on1)N1CCOCC1	53*	16	34	27	.	38	25	46	21	35	2
Cc1cc(NC(=O)c2cccs2)ncc1NC(=O)c1cccc(F)c1	-6	-48	33	13	8	-2	.	.	.	.	.
O=C(Nc1ccc2c(c1)CCC2)c1cccc(F)c1	88*	9	92*	76*	30	18	91*	91*	100*	88*	90*
COc1cc(/C=C2\C(=O)N(c3ccc(NC(C)=O)cc3)N=C2c2ccccc2)ccc1O	32	10	33	5	-8	-3	.	.	.	.	.
CC(=O)c1c(OC(=O)c2ccccc2)ccnc1C(F)(F)F	1	10	3	-5	.	2	.	.	.	.	.
O=c1oc(CCCO)cc2ccc(/C=C/c3cccc([N+](=O)[O-])c3)cc12	21	-24	61*	2	.	7	8	17	30	30	4
Cc1ccc(-n2ncc3c2ncn2c(C)nnc32)cc1C	54*	-246	-9	47	35	32	50	45	73*	76*	13
O=C(O)C(Oc1ccc2cc(-c3ccc(Cl)cc3)c(=O)oc2c1)c1ccccc1 (stereo unspecified)	77*	i	30	46	.	-14	74*	75*	63*	44	14
Cc1nc2ccc(NC(=O)c3ccc4ccccc4n3)cc2s1	3	1	71*	6	4	6	11	12	40	51*	5
SMILES	SENP6 inh	SENP8 block-1	SENP7 block	SENP8 block-2	PPC-1+TRAIL kill	C8 TRAIL sens	SENP8 confirm	SENP6 confirm	SENP7 confirm	Casp3 SENP sel	Luc interf
Cc1ccc(C(=O)Nc2ccc(C(=O)N3CCCCC3)cc2)o1	66*	3	78*	48	.	-4	58*	60*	89*	89*	68*
Cc1cccc(OCc2cc(-c3ccccc3)no2)c1C	67*	19	67*	55*	.	6	9	43	70*	38	20
CCc1ccc(CNc2ccc(O)cc2)cc1	81*	70*	24	77*	8	-4	14	12	-1	6	5
CCc1ccc2cccc3c2c1N=CN3C	57*	84*	27	41	.	-5	15	21	15	3	3
CCOc1ncccc1C(=O)OCC(=O)NC1CCCCCC1	-6	4	-6	-7	.	16	.	.	.	.	.
O=c1[nH]c(-c2ccncc2)nc2ccccc12	-6	0	5	-2	7	16	.	.	.	.	.
C#CCN(C[C@@H]1[C@@H](OC(=O)NC2CCCC2)[C@@H](OC(=O)NC2CCCC2)Cn2c(=O)ccc(=O)n21)S(=O)(=O)c1ccc(C)cc1	.	6	.	.	.	48	.	.	.	.	.
Cc1cc(N2C(=O)C(O)=C(C(=O)c3cc4ccccc4o3)C2c2cccs2)no1 (stereo unspecified)	-8	-18	5	-3	.	10	.	.	.	.	.
O=C1CC(/C=C/c2ccc(Cl)cc2)=Nc2ccccc2N1	23	5	-1	16	14	5	.	.	.	.	.
Nc1c(N=Nc2ccccc2F)c(=O)[nH]n1-c1ccccc1	80*	33	77*	55*	23	2	17	36	53*	24	14
COc1ccc(CCN(C)C(=O)CCNS(=O)(=O)c2ccccc2C(F)(F)F)cc1OC	-10	7	4	-1	.	-24	.	.	.	.	.
O=C(CN1C(=O)NC2(CCCC2)C1=O)Nc1ccc(C(F)(F)F)cc1	2	5	-4	-7	.	-27	.	.	.	.	.
